Assay [1] is described as follows: antimalarial activity against Dd2 strain (AID 2302;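 active means growth inhibition above 50% at the single 2 µM test dose, taken to imply half-maximal potency below 2 µM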;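 further: 0% = DMSO untreated growth and 100% = chloroquine plus artemisinin killed control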). The settings on record: P. falciparum Dd2 in RBCs, LDH growth readout, 72 h; at 2 µM; stronger effect = higher value.
Assay [2] is described as follows: human hepatoma cell viability loss – ATP luminescence, cytotoxicity control for P. falciparum antimalarial project, primary screen (AID 2303;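 active means inhibition above 50%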;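 further: 0% = DMSO wells and 100% = digitonin-killed cells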). The settings on record: HepG2 viability, 24-48 h, at 10 µM, stronger effect = higher value.
In assay [3] the target is L-lactate dehydrogenase (Plasmodium falciparum (isolate CDC / Honduras)) (UniProt Q27743). The experiment in a line: PfLDH activity inhibition – cell lysate, 3D7 strain, counter-screen for P. falciparum growth inhibition project (AID 2304).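 Further: 0% = vehicle and 100% = reference inhibitor.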 The settings on record: P. falciparum 3D7 crude extract, LDH APAD/NBT absorbance; at 2 µM; stronger effect = higher value. Background: The purpose of a counterscreen is to sort out artefacts and off-target activity.

A short description of assay [4]: inhibition of 3D7 malaria parasite growth – strain 3D7 (AID 2306).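 Further: 0% = DMSO wells and 100% = chloroquine plus artemisinin control wells.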 As to conditions: P. falciparum 3D7 erythrocytic growth, LDH absorbance, 72 h; at 2 µM; stronger effect = higher value.
Assay [5] has as its target Calcium-dependent protein kinase 1 (Plasmodium falciparum (isolate 3D7)) (UniProt P62344). The experiment in a line: PfCDPK1 kinase inhibitors, biochemical, TCAMS library (AID 1159585; cut-off not given, nearly all actives have IC50 up to about 0.98 µM;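 further: inhibitors leave more ATP so luminescence rises with inhibition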). The settings on record: recombinant PfCDPK1, Kinase-Glo ATP depletion luminescence. In general terms: In Kinase-Glo more light means more ATP remaining.
Assay [6] concerns the target Plasmodium falciparum protein kinase 6 (PK6, PF3D7_1337100) (UniProt Q8IDW1). The experiment in a line: PfPK6 kinase inhibitors, biochemical, TCAMS library (AID 1159586). The settings on record: recombinant PfPK6, Kinase-Glo ATP depletion luminescence.
Assay [7] deals with Protein kinase 7 (PK7), Plasmodium falciparum 3D7 (PF3D7_0213400) (UniProt Q7YTF7). The experiment in a line: inhibition of Plasmodium PK7 catalytic activity – biochemical, TCAMS antimalarial set, Kinase-Glo luminescence (AID 1159587). The settings on record: recombinant PfPK7, Kinase-Glo ATP depletion luminescence.
Assay [8] concerns the target Calcium-dependent protein kinase 4 (Plasmodium falciparum (isolate 3D7)) (UniProt Q8IBS5). The experiment in a line: PfCDPK4 kinase inhibitors, biochemical, TCAMS library (AID 1159588; cut-off not given, nearly all actives have IC50 up to about 0.91 µM). As to conditions: recombinant PfCDPK4, Kinase-Glo ATP depletion luminescence.

Each structure is given as a SMILES string. Unmarked numbers belong to inactive results. For some assays here: Measured potencies and affinities stand elsewhere. Activity calls are given as the source filed them. Unless noted, how the calls were made is not given here.

Calcium-dependent protein kinase 1 (Plasmodium falciparum (isolate 3D7)), sequence (P62344 whole entry, looked up): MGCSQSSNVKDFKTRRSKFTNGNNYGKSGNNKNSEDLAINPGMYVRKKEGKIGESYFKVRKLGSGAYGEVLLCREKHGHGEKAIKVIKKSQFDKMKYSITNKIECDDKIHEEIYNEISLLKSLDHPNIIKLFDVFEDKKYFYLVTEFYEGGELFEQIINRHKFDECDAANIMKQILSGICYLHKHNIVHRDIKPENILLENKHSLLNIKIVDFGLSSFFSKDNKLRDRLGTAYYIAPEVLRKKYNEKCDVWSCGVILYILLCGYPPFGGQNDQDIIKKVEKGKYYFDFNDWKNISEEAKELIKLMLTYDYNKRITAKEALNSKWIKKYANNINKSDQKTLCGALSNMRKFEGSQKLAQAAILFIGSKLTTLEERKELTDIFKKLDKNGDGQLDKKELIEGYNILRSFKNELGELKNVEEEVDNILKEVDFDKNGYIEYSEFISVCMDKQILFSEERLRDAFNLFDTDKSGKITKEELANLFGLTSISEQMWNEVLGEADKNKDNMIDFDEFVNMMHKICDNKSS
Plasmodium falciparum protein kinase 6 (PK6, PF3D7_1337100), sequence (Q8IDW1 1-305): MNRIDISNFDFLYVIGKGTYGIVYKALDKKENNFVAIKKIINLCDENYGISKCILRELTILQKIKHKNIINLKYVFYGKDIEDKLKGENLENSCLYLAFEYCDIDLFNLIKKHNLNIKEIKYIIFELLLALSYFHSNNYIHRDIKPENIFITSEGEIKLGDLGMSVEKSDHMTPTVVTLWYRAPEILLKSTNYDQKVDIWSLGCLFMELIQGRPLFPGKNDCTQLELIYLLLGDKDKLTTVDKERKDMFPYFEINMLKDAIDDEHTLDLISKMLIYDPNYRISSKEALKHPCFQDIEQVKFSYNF
L-lactate dehydrogenase (Plasmodium falciparum (isolate CDC / Honduras)), sequence (Q27743 whole entry, looked up): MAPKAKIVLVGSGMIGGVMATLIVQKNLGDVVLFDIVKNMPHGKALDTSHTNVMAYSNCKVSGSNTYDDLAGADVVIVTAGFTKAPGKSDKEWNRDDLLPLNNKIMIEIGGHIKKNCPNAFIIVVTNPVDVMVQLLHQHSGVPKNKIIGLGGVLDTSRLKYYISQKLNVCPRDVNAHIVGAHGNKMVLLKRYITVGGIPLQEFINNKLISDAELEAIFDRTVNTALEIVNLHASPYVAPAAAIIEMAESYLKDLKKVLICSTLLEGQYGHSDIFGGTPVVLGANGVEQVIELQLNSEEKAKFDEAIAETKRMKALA
Protein kinase 7 (PK7), Plasmodium falciparum 3D7 (PF3D7_0213400), sequence (Q7YTF7 1-343): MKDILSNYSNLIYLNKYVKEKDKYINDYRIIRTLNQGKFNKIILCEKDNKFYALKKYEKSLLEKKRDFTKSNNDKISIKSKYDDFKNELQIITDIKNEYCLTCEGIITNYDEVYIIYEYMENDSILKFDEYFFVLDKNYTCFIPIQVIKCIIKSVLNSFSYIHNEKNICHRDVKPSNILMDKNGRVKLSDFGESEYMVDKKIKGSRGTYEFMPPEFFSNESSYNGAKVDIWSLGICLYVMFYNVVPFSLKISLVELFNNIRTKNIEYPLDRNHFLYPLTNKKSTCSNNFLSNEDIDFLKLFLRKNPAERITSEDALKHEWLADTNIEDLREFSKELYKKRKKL
Calcium-dependent protein kinase 4 (Plasmodium falciparum (isolate 3D7)), sequence (Q8IBS5 whole entry, looked up): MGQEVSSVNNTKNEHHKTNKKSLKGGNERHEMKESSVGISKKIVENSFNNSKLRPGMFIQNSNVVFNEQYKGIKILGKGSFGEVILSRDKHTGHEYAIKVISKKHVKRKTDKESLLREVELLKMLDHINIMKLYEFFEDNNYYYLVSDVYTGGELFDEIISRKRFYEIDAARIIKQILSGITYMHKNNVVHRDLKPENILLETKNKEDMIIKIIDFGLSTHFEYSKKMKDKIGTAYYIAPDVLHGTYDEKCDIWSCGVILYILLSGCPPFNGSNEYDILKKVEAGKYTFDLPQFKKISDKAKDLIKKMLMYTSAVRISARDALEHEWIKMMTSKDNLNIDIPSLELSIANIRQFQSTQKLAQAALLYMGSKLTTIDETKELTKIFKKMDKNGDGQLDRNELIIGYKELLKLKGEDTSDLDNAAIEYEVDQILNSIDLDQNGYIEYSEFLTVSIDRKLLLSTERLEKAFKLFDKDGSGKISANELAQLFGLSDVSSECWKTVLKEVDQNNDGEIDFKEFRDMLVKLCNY

As to `O=c1[nH]c(Cc2ccccc2)nc2ccc(Cl)cc12`, the growth inhibition was 76% (active) in assay [1] and 92% (active) in assay [4]. The values for the inhibition in assay [2] and in assay [3] were 13% and 3%, respectively. For the same compound, the outcome in assay [5], in assay [6], in assay [7] and in assay [8] was inactive.
Consider `CC(C)c1sc(N2CCN(C)CC2)nc1C(=O)Nc1cccc2c1CCCC2`, for which the growth inhibition in assay [1] is 50% (active); in assay [4], 98% (active). Further, the results for the inhibition in assay [2] and in assay [3] were 3% and -1%, respectively. Besides, the result in assay [5], in assay [6], in assay [7] and in assay [8] was inactive.
Consider `O=C(Nc1ccc(OC2CCN(Cc3ccc(F)cc3)C2)c(Cl)c1)c1ccccc1` (configuration not stated), for which the growth inhibition is 86% (active) in assay [1] and 91% (active) in assay [4]. For the same compound, the inhibition in assay [2] was 11%; in assay [3], 0%. The outcome in assay [5], in assay [6], in assay [7] and in assay [8] was inactive.
As for `CN1CCC(N(Cc2ccc(N3CCN(Cc4c[nH]c5ccc(Cl)cc45)CC3)nc2)C2CC2)CC1`, the growth inhibition in assay [1] is 76% (active); in assay [4], 100% (active). The figures for the inhibition in assay [2] and in assay [3] were 96% (active) and -2%, respectively. In addition, the result in assay [5], in assay [6], in assay [7] and in assay [8] was inactive.
With `COC(=O)c1cccc(NC(=O)NC2CCN(c3ccnc(Nc4ccc(F)cc4)n3)C2)c1` (configuration not stated), the growth inhibition in assay [1] was 83% (active); in assay [4] it was 100% (active). Also, the figures for the inhibition in assay [2] and in assay [3] were 5% and 3%, respectively. Besides, the outcome in assay [5], in assay [6], in assay [7] and in assay [8] was inactive.
For `Cc1ccc(F)cc1-c1cc(N2CCCN(C(=O)c3ccc(Br)o3)CC2)ncn1`, the figures for the growth inhibition in assay [1] and in assay [4] were 91% (active) and 94% (active), respectively. Moreover, the inhibition in assay [2] and in assay [3] was 0% in each case. Moreover, the outcome in assay [5], in assay [6], in assay [7] and in assay [8] was inactive.
As for `O=C(Cn1c(CCc2cccc(F)c2F)nc(=O)c2ccccc21)N(Cc1ccc(-c2ccc(C(F)(F)F)cc2)cc1)C1CCN(C2CCOCC2)CC1`, the growth inhibition in assay [1] was 76% (active); in assay [4], 101% (active). Besides, the inhibition in assay [2] is 97% (active); in assay [3] it was -2%. The result in assay [5], in assay [6], in assay [7] and in assay [8] was inactive.
For the compound `CC(C)(C)c1ccc(-c2ccccc2CNC(=O)c2cccc(O)c2)cc1`, the results for the growth inhibition in assay [1] and in assay [4] were 88% (active) and 99% (active), respectively. In addition, the inhibition is 3% in assay [2] and -2% in assay [3]. The result in assay [5], in assay [6], in assay [7] and in assay [8] was inactive.
As for `O=C(CC(c1ccccc1)c1ccccc1O)N1CCOCC1` (configuration not stated), the growth inhibition was 5% in assay [1] and 84% (active) in assay [4]. Moreover, the inhibition in assay [2] is 30%; in assay [3], 0%. Moreover, the outcome in assay [5], in assay [6], in assay [7] and in assay [8] was inactive.
For the compound `CN(C(=O)/C=C/c1cc(C(F)(F)F)ccc1F)C1CCN(CCCCCNC(=O)/C=C/c2ccc(Cl)c(Cl)c2)C1` (configuration not stated), the growth inhibition in assay [1] was 1%; in assay [4], 93% (active). The inhibition was 16% in assay [2] and -3% in assay [3]. Also, the outcome in assay [5], in assay [6], in assay [7] and in assay [8] was inactive.
Take `Clc1ccc(NC(=NCCCCCCCN=C(Nc2ccc(Cl)cc2)Nc2ccc(Cl)cc2)Nc2ccc(Cl)cc2)cc1`: the growth inhibition in assay [1] is 99% (active); in assay [4], 101% (active). The inhibition in assay [2] is 100% (active); in assay [3], 0%. For the same compound, the outcome in assay [5], in assay [6], in assay [7] and in assay [8] was inactive.
For the compound `Nc1ccc(-c2csc(Nc3ccncc3)n2)cc1`, the growth inhibition in assay [1] was 50% (active); in assay [4], 95% (active). Moreover, the values for the inhibition in assay [2] and in assay [3] were 12% and -3%, respectively. For the same compound, the outcome in assay [5], in assay [6], in assay [7] and in assay [8] was inactive.
Turning to `Oc1ccc2nc(NCCCc3ccccc3)nc(NCCCc3ccccc3)c2c1`, the growth inhibition in assay [1] was 93% (active); in assay [4], 101% (active). Besides, the inhibition is 5% in assay [2] and -3% in assay [3]. Moreover, the outcome in assay [5], in assay [6], in assay [7] and in assay [8] was inactive.
Consider `COc1ccc2ncc(OC)c(CCN3CC[C@@H](NCc4ccc5c(n4)NC(=O)CS5)[C@H](O)C3)c2n1`, for which the growth inhibition is 99% (active) in assay [1] and 94% (active) in assay [4]. For the same compound, the inhibition in assay [2] was 21%; in assay [3], 4%. For the same compound, the outcome in assay [5], in assay [6], in assay [7] and in assay [8] was inactive.
Take `O=C(/C=C/c1ccc(Cl)c(Cl)c1)NCCCCCN1CCC(n2c(=O)[nH]c3ccccc32)CC1`: the growth inhibition is -1% in assay [1] and 97% (active) in assay [4]. Further, the inhibition in assay [2] is 38%; in assay [3], 2%. Also, the outcome in assay [5], in assay [6], in assay [7] and in assay [8] was inactive.
For `C[C@H](Cc1ccc(CCc2ccc(C[C@@H](C)NC[C@H](O)c3cccc(Cl)c3)cc2)cc1)NC[C@H](O)c1cccc(Cl)c1`, the growth inhibition in assay [1] is 92% (active); in assay [4] it was 95% (active). Besides, the inhibition is 100% (active) in assay [2] and 2% in assay [3]. Also, the result in assay [5], in assay [6], in assay [7] and in assay [8] was inactive.
In the case of `CCN(CC)CCN(Cc1ccc(-c2ccc(C(F)(F)F)cc2)nc1)C(=O)Cn1cc(Cc2cnn(C)c2)c(=O)n2nc(-c3ccccc3)cc12`, the figures for the growth inhibition in assay [1] and in assay [4] were 95% (active) and 97% (active), respectively. Also, the inhibition in assay [2] is 35%; in assay [3], -3%. Moreover, the outcome in assay [5], in assay [6], in assay [7] and in assay [8] was inactive.
Turning to `CN(C)c1ccc(-c2ccc(C(=O)NC3CCN(Cc4ccccc4)CC3)s2)cc1`, the growth inhibition in assay [1] was 10%; in assay [4] it was 92% (active). The inhibition was 20% in assay [2] and -3% in assay [3]. Besides, the outcome in assay [5], in assay [6], in assay [7] and in assay [8] was inactive.
For the compound `Cc1cc(N[C@@H](Cc2ccccc2)C(=O)NCCCOC(C)C)nc(NCC2CCCCC2)n1`, the figures for the growth inhibition in assay [1] and in assay [4] were 25% and 94% (active), respectively. In addition, the inhibition in assay [2] was 17%; in assay [3] it was -4%. Also, the result in assay [5], in assay [6], in assay [7] and in assay [8] was inactive.

What is called inhibition is the relative decrease from the control value, in per cent.
